Screens as filed in PubChem BioAssay.
Only some compounds are listed: those with a hit (about 3.8% of all), similar ones and a draw of the others.
ERb coact inh: ER-beta (human) coactivator binding inhibition. TR-FRET ER-beta LBD / SRC1-Cy5 peptide binding; receptor agonist-loaded with 1 µM estradiol. inhibition, % at 25.6 µM. AID 633. Q92731. actives 1.3% (n = 86,000);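 active = compounds whose percent inhibition of the receptor-coactivator binding signal exceeds about 50% in the single-dose screen, limit read from the data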;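 also: 0% = receptor plus peptide wells without compound and 100% = peptide-only wells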
MT1-MMP txn act: MT1-MMP promoter transcription activation; activation factor at 10 µM; actives 0.16% (n = 86,000); AID 750; HT1080 MT1-MMP promoter luciferase reporter, luminescence, overnight; stronger effect = higher value;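 active = activation factor of at least 2 for MT1-MMP transcription at 10 µM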
ERa SRC1 inh: blocks coactivator binding to human estrogen receptor alpha; P03372; TR-FRET ER-alpha LBD / SRC-1 peptide, estradiol-bound; inhibition, % at 25.6 µM; actives 1.7% (n = 86,000); AID 629; in the data active = inhibition above about 50%;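 also: 0% = receptor plus peptide control and 100% = peptide only without receptor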
hDAT+cocaine: human DAT dopamine uptake with cocaine, either direction. B-score at 10 µM. AID 449768. actives 1.3% (n = 110,000). Q01959. LLC-PK1 hDAT cells, [14C]-dopamine uptake with cocaine IC80; actives deviate in either direction;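 active = Z score or B-score, a plate-position-corrected score, falls beyond the plate's 99.7% confidence bounds, in either direction; inactive = both scores lie inside the 99.7% bounds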;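 also: scored against the spread of the other compound wells on the same plate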
ERa SRC1 pot: ER-alpha (human) coactivator binding potentiation. TR-FRET ERalpha-LBD/SRC-Cy5 coactivator binding, 2 h; 100 = basal binding, no effect. coactivator binding (% of control), % at 25.6 µM. actives 1.3% (n = 86,000). AID 639; in the data active = activity above about 200%;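 also: binding measured in presence of low estradiol as agonist stimulus; 0% = peptide alone without receptor and 100% = receptor with peptide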
Active calls of the source: *; [ ] = another dose, or the depositor's remark.

Cc1cc(=O)[nH]c(SCC(=O)Nc2nc3c(s2)CCCC3)n1 was read as ERb coact inh 78*, MT1-MMP txn act 1.2, ERa SRC1 inh 1, hDAT+cocaine 1.4 and ERa SRC1 pot 107.
O=C(CSc1ncnc2c1oc1ccccc12)Nc1cccc(F)c1 was read as ERb coact inh 50*[fluorescence artefact?], MT1-MMP txn act 1.4, ERa SRC1 inh 42, hDAT+cocaine 1 and ERa SRC1 pot 370*[fluorescence artefact?].
For O=C1Nc2ccc(S(=O)(=O)NCc3ccccn3)c3cccc1c23 the results were ERb coact inh 61*[fluorescence artefact?], MT1-MMP txn act 1.1, ERa SRC1 inh 33, hDAT+cocaine -0.31 and ERa SRC1 pot 81.
Screening O=C(c1cc(-c2cccs2)nc2ccccc12)N1CCN(S(=O)(=O)c2ccccc2)CC1 returned ERb coact inh 17, MT1-MMP txn act 1.1, ERa SRC1 inh 1, hDAT+cocaine 1.1 and ERa SRC1 pot 201*[fluorescence artefact?].
CCC/C=C(\CCC)C(NS(=O)(=O)c1ccc(C(F)(F)F)cc1)c1ccc(C(=O)OC)cc1 (stereo not drawn) was read as MT1-MMP txn act 1.3.
Screening COc1ccc(NC(=O)c2cc(Cl)ccc2NC(=O)c2ccco2)c(OC)c1 returned ERb coact inh 10, MT1-MMP txn act 1.2, ERa SRC1 inh 16, hDAT+cocaine -0.089 and ERa SRC1 pot 217*[fluorescence artefact?].
For COc1ccc2nc3oc(C(=O)N4CCC(C(N)=O)CC4)cc3cc2c1 the results were ERb coact inh 4, MT1-MMP txn act 1.1, ERa SRC1 inh -1, hDAT+cocaine -0.27 and ERa SRC1 pot 119.
Screening Cc1nn(-c2ccccc2)c(C)c1C(=O)OCC(=O)NC12CC3CC(CC(C3)C1)C2 returned ERb coact inh -8, MT1-MMP txn act 1.1, ERa SRC1 inh -5, hDAT+cocaine 3.1* and ERa SRC1 pot 88.
`O=C(CCN1CCCCC1)c1ccc2c(c1)OCCO2` gave ERb coact inh -9, MT1-MMP txn act 0.9, ERa SRC1 inh -10, hDAT+cocaine 4.8* and ERa SRC1 pot 113.
Screening COc1cc(C2C(C(C)=O)=C(O)C(=O)N2CCc2ccc(OC)c(OC)c2)ccc1O (stereo not drawn) returned ERb coact inh 3, MT1-MMP txn act 1.1, ERa SRC1 inh -8, hDAT+cocaine -0.12 and ERa SRC1 pot 127.
For COc1cc2c3nnc(-c4ccc(F)cc4)c-3cn(Cc3cccc(C)c3)c2cc1OC the results were ERb coact inh 29, ERa SRC1 inh 18, hDAT+cocaine -0.38 and ERa SRC1 pot 366*[fluorescence artefact?].
For C=C1CCN([C@H](C(=O)NCc2ccccc2)C(C)C)S(=O)(=O)c2ccccc21 the results were hDAT+cocaine -0.5.
For COC(=O)c1ccc(S(=O)(=O)N(Cc2cc3cc4c(cc3[nH]c2=O)OCO4)C2CCCCC2)cc1 the results were ERb coact inh -4, MT1-MMP txn act 1.1, ERa SRC1 inh 4 and ERa SRC1 pot 306*.
For CN(C)c1ccc(-c2nn3c(-c4ccc(Cl)cc4Cl)nnc3s2)cc1 the results were ERb coact inh 64*[fluorescence artefact?], MT1-MMP txn act 0.6, ERa SRC1 inh 85*[fluorescence artefact?] and ERa SRC1 pot 51.
Cc1cc2cc(CNS(=O)(=O)c3ccc4ccccc4c3)ccc2n1C was read as ERb coact inh -2, ERa SRC1 inh 27, hDAT+cocaine -0.81 and ERa SRC1 pot 651*[fluorescence artefact?].
`CCO[C@@H]1OC(C(=O)N2CCN(Cc3ccccc3)CC2)=C[C@H](c2csc3ccccc23)[C@H]1CCCO` gave hDAT+cocaine 0.25.
Screening CCOC(=O)Cn1c2ccc(OC)cc2c2nc3ccccc3nc21 returned ERb coact inh 29, MT1-MMP txn act 1.1, ERa SRC1 inh 46, hDAT+cocaine -1.5 and ERa SRC1 pot 279*.
Screening COc1ccc(C(=O)N2CCC(C(=O)Nc3ccccc3OC)CC2)cc1 returned ERb coact inh -15, MT1-MMP txn act 1.2, ERa SRC1 inh -14, hDAT+cocaine 0.88 and ERa SRC1 pot 223*[fluorescence artefact?].
For O=C(Cc1cccs1)Nc1nncs1 the results were ERb coact inh 56*, MT1-MMP txn act 1.2, ERa SRC1 inh 39, hDAT+cocaine -0.79 and ERa SRC1 pot 64.
For Cc1oc(CC(C)C)cc1C(=O)Nc1cccc2ccccc12 the results were ERb coact inh -4, MT1-MMP txn act 1.2, ERa SRC1 inh 9, hDAT+cocaine -6.9* and ERa SRC1 pot 96.
Cc1sc2c(c1C)CN(Cc1ccco1)CN2C(=O)c1ccccc1 was read as ERb coact inh -1, MT1-MMP txn act 2.1*, ERa SRC1 inh 2 and ERa SRC1 pot 97.
